# Data as given in PubChem BioAssay (NCATS).
# Records with an inconclusive call do not appear. A call without a number means that no potency is given here. Activity calls are given as the source filed them. Unless noted, calls come from the whole dose curve; as a rule, active = well fitted curve in the direction sought with a large enough effect; inconclusive = small, poorly fitted or top-dose-only effect, or another doubt; inactive = no such curve, though single readings can be large; an effect the other way counts as inactive or inconclusive.
# Tests used:
# [1] = target: Chromobox protein homolog 1 (Homo sapiens) (UniProt P83916); assay: qHTS Validation Assay for Inhibitors of HP1-beta Chromodomain Interactions with Methylated Histone Tails (AID 488953); note: nearly all actives have a fitted effect of over 50% in size; note: potency is the fitted concentration of half-maximal effect
# Chromobox protein homolog 1 (Homo sapiens), sequence (P83916 whole entry, looked up): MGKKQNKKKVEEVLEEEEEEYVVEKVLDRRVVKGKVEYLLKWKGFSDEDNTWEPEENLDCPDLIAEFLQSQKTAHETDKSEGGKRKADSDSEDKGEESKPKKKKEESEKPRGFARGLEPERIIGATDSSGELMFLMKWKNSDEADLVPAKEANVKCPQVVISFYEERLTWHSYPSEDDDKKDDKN
# Outline: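 50 nM HP1-beta + 50 nM biotin-H3(1-18)K9me3, PBS pH 7.4, 0.01% Tween-20, 30 min RT; compound added, 30 min RT; AlphaScreen beads 10 ug/mL final, 30 min dark; luminescence read.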
# [2] = target: Transient receptor potential cation channel subfamily V member 1 (Homo sapiens) (UniProt Q8NER1); assay: HTS Assay for Compounds that Act as Enhancers of the Vanilloid Receptor 1 (AID 488979)
# Transient receptor potential cation channel subfamily V member 1 (Homo sapiens), sequence (Q8NER1 whole entry, looked up): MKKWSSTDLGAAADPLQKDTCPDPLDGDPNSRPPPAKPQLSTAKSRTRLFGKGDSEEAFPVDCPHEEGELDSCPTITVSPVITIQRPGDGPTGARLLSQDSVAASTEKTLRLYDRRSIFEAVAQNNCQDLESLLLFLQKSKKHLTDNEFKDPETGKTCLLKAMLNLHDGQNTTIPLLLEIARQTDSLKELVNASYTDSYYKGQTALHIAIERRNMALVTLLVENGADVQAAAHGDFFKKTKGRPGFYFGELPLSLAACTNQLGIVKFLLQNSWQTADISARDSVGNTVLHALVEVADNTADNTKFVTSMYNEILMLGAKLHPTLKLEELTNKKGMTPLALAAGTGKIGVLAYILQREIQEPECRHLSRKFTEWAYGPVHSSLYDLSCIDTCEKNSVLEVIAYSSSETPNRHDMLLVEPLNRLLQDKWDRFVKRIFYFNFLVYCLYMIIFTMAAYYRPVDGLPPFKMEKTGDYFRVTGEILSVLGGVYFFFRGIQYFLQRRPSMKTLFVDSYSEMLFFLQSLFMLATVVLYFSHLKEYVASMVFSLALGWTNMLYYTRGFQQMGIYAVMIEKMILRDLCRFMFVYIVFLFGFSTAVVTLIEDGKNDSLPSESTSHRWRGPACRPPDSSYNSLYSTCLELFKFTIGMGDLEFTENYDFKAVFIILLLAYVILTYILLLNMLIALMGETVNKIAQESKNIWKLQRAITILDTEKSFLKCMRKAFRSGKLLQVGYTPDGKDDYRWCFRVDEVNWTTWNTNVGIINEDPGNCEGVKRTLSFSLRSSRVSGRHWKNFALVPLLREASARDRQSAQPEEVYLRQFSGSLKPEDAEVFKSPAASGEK
# Outline: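 TRPV1-expressing cells loaded with Fluo-8 calcium dye; compounds added and calcium influx read kinetically for 3 min (agonist phase), then capsaicin at EC20 added and read 2 min more for enhancement. Fluorescence ex 480/em 520 nm.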
# [3] = target: D(1A) dopamine receptor (Homo sapiens) (UniProt P21728); assay: HTS Assay for Allosteric Agonists of the Human D1 Dopamine Receptor: Primary Screen for Agonists (AID 488981)
# D(1A) dopamine receptor (Homo sapiens), sequence (P21728 whole entry, looked up): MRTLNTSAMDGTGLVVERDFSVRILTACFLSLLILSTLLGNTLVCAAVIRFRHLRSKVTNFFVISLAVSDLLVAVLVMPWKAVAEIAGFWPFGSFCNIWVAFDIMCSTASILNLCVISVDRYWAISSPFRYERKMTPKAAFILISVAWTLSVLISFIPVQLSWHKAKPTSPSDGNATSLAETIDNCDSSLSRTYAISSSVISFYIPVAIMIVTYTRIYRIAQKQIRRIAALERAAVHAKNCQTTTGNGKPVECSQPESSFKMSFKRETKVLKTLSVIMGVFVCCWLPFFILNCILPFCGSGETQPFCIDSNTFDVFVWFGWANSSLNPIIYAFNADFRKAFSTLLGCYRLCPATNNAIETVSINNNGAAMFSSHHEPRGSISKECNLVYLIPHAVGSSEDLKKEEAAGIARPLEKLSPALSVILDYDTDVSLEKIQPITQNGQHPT
# Outline: (§1)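 Tetracycline-induced HEK293 T-REx cells force-coupled to calcium signalling were incubated overnight at 30 C and dye-loaded at room temperature. Calcium flux over 180 s after compound addition flagged agonists; a further 180 s read after EC20 dopamine flagged potentiators.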
# [4] = target: D(1A) dopamine receptor (Homo sapiens) (UniProt P21728); assay: HTS Assay for Allosteric Agonists of the Human D1 Dopamine Receptor: Primary Screen for Antagonists (AID 488983);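 note: calcium flux response to an EC80 dopamine challenge measured with no-wash dye; nearly all actives have a fitted effect of over 65% in size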; note: potency is the fitted concentration of half-maximal effect
# Outline: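 Cells are induced with tetracycline and incubated overnight at 30 C, then loaded with calcium dye for 30 to 90 minutes at room temperature. Compound addition is followed by a 180 s read, then an EC80 dopamine addition and another 180 s read.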
# [5] = Validation screen for small molecules that induce genotoxicity in human embryonic kidney (HEK293T) cells expressing luciferase-tagged ELG1 (AID 493106)
# Outline: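 Luminescence from an ELG1-luciferase fusion serves as the read-out, rising when genetic stress elevates ELG1 protein. HEK293T reporter cells (2,000 per well) received 23 nL compound, incubated 16 hr at 37 °C, then ONE-Glo for 30 min at room temperature.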
# [6] = target: ATPase family AAA domain-containing protein 5 (Homo sapiens) (UniProt Q96QE3); assay: Validation screen for small molecules that inhibit ELG1-dependent DNA repair in human embryonic kidney (HEK293T) cells expressing luciferase-tagged ELG1 (AID 493107);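 note: cells co-treated with the DNA-damaging agent 5-fluorouridine alongside compound; series mostly up to about 46 µM; inhibitors lower the ELG1-luciferase luminescence signal; nearly all actives have a fitted effect of over 70% in size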
# Outline: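 Luminescence from ONE-Glo, developed 30 min at room temperature, served as read-out of ELG1-luciferase levels. Beforehand, reporter HEK293T cells received 5-fluorouridine plus test compound for 16 hr at 37 °C.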
# [7] = target: Thyrotropin-releasing hormone receptor (Homo sapiens) (UniProt P34981); assay: qHTS for Small Molecule Agonists and Allosteric Enhancers of Human TRH Receptor: Validation Screen for Agonists (AID 493127;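 active = calcium activation more than 3 SD above the typical response in the agonist read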;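 note: intracellular calcium rise by fluo-8 fluorescence before TRH EC20 addition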); conditions: TRH receptor agonist cell assay; at 2 µM; stronger effect = higher value
# Thyrotropin-releasing hormone receptor (Homo sapiens), sequence (P34981 whole entry, looked up): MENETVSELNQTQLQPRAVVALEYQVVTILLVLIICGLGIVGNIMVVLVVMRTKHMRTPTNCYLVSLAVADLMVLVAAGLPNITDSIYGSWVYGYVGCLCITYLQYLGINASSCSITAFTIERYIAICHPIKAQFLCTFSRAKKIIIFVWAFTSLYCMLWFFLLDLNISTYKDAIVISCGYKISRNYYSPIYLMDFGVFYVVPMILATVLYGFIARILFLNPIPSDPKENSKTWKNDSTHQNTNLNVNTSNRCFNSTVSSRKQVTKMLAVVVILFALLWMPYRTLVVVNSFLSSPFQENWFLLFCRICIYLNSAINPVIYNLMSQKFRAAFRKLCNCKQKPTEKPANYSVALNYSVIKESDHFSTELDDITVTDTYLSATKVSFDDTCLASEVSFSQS
# Outline: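 Cells 2000/well, 10% FCS, 18 h 33.5C/5% CO2 → fluo-8 Ca dye, RT 30 min–1.5 h → FDSS baseline 10 × 1 s → compound added → 230 cycles (1 s/cycle) agonist mode. TRH controls.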
# [8] = Nrf2 qHTS screen for inhibitors: Validation (AID 493153; active = well fitted inhibition curve with a large enough effect in the main read-out, with a control signal flat, not every such curve was filed as active); conditions: Potency: luciferase luminescence; viability change: measured here: cytotoxicity max response
# Outline: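 Luminescence from an ARE-firefly luciferase reporter in A549 cells gives Nrf2 inhibition; an earlier CellTiter-Fluor fluorescent read flags cytotoxicity. Cells in 5% FBS OPTI-MEM received compound dilution series for 18-24 h at 37°C.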
# [9] = qHTS for Inhibitors of Cell Surface uPA Generation: Validation Assay (AID 493164)
# Outline: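 RAW 264.7 cells (4000/well) were plated overnight, then exposed for 18 h at 37 C, 5% CO2 to compounds in a 7-point 1:5 titration (2.45 nM–38.3 uM final). Intracellular ATP was read by ATP-Lite luminescence.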
# [10] = target: Galactokinase (Homo sapiens) (UniProt P51570); assay: qHTS Validation Assay for Inhibitors of Human Galactokinase (GALK) (AID 493189)
# Galactokinase (Homo sapiens), sequence (P51570 whole entry, looked up): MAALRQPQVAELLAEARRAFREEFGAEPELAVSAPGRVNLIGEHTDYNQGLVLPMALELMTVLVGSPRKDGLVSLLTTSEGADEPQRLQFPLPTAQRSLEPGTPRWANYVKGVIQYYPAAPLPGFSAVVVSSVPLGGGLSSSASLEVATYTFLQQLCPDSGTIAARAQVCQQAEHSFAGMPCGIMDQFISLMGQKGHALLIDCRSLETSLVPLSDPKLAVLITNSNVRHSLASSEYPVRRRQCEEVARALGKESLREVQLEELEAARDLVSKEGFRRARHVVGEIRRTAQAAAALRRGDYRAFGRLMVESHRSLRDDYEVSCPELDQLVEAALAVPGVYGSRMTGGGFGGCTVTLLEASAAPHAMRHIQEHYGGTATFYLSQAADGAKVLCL
# Outline: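 Luminescence from leftover ATP (Kinase-Glo Plus, 10 min) served as read-out after a 1 h room-temperature reaction of 5 nM GALK, 100 uM galactose and 35 uM ATP at pH8.0.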
# [11] = target: Peptidyl-prolyl cis-trans isomerase NIMA-interacting 1 (Homo sapiens) (UniProt Q13526); assay: qHTS Validation Assay to Find Inhibitors of Pin1 (AID 504536; active = well fitted inhibition curve with a large enough effect in the polarisation, with a control signal flat, not every such curve was filed as active; the % refers to the polarisation)
# Peptidyl-prolyl cis-trans isomerase NIMA-interacting 1 (Homo sapiens), sequence (Q13526 whole entry, looked up): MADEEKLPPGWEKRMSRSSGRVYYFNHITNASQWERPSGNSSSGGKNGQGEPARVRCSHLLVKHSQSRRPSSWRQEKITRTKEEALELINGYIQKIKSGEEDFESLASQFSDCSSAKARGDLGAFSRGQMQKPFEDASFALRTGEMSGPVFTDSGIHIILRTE
# Outline: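 Fluorescence polarization competition: compounds (titration) displace HiFluor-488-labeled Pin1-1b peptide from Pin1 (0.3 uM final) in pH 7.5 HEPES buffer with DTT, 10 min at room temperature; %Activity normalized to no-enzyme wells, curves fitted.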
# [12] = target: Phosphoglycerate kinase, glycosomal (Trypanosoma brucei brucei) (UniProt P07378); assay: qHTS Validation Assay to Find Inhibitors of Phosphoglycerate Kinase (AID 504547); note: potency is the fitted concentration of half-maximal effect
# Phosphoglycerate kinase, glycosomal (Trypanosoma brucei brucei), sequence (P07378 whole entry, looked up): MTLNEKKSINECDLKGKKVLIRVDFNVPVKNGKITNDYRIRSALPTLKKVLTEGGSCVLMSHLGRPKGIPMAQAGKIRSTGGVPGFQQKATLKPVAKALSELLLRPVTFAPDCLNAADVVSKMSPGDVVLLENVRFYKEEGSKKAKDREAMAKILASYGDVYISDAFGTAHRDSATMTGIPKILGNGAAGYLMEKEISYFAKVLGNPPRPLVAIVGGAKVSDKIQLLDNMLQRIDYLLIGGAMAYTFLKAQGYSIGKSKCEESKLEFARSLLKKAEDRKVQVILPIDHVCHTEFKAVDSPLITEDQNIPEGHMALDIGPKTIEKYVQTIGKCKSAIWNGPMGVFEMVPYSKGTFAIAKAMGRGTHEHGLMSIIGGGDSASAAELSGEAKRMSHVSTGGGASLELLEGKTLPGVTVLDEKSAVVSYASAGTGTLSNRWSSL
# Outline: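 Substrate/PGK mix plus compound; reaction started with GAPDH (100nM final) to form 1,3-BPG; 60 min RT; Kinase-Glo Plus 10 min; luminescence. TEA 100mM pH 7.6, MgCl2 5mM, Tween-20 0.01%.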
# [13] = target: phosphoglycerate mutase (Leishmania major) (UniProt Q4Q090); assay: qHTS Validation Assay to Find Inhibitors of Phosphoglycerate Mutase (AID 504548); conditions: Potency: inhibition qHTS; note: series mostly up to about 58 µM
# phosphoglycerate mutase (Leishmania major), sequence (Q4Q090 1-553): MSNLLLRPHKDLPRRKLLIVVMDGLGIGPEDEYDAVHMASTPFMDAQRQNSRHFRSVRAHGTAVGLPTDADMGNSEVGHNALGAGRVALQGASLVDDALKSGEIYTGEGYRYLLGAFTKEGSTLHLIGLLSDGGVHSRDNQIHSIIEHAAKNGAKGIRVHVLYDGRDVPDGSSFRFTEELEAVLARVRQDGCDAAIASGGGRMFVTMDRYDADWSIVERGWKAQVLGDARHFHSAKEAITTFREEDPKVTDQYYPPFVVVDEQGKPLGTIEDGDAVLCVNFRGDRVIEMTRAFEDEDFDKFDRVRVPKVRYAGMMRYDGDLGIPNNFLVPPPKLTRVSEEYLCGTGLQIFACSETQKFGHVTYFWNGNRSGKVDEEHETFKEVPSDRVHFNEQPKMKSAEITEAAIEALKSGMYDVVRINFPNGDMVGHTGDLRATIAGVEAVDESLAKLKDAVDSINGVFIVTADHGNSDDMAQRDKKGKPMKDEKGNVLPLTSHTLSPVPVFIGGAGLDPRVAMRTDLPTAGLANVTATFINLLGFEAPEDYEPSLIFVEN
# Outline: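 Lm PGAM 1.25nM final; 100 mM TEA pH 7.6, 5 mM MgCl2, 0.01% Tween-20; 45 min RT; Kinase-GloPlus, 10 min; end-point luminescence. Enzyme-free wells as negative controls.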
# [14] = Inducers of the Endoplasmic Reticulum Stress Response (ERSR) in human glioma: Validation (AID 504836)
# Outline: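 Stably transfected U87-MG human glioma cells carrying a GRP78-based luminescent sensor were seeded at 1000 cells/well, pin-dosed with compounds and incubated 16 h. Luciferase reagent was then added, and end-point luminescence was read after 10 min at room temperature.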
# [15] = target: Methanococcus maripaludis chaperonin (MmCpn) (UniProt Q6LX38); assay: High-Throughput Screening for Modulators of Cytosolic Chaperonin Activity: MmCpn Primary Screen (AID 488978);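 note: 50 nM MmCpn enzyme hydrolysing 30 µM ATP at 37 °C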
# Methanococcus maripaludis chaperonin (MmCpn), sequence (Q6LX38 1-543): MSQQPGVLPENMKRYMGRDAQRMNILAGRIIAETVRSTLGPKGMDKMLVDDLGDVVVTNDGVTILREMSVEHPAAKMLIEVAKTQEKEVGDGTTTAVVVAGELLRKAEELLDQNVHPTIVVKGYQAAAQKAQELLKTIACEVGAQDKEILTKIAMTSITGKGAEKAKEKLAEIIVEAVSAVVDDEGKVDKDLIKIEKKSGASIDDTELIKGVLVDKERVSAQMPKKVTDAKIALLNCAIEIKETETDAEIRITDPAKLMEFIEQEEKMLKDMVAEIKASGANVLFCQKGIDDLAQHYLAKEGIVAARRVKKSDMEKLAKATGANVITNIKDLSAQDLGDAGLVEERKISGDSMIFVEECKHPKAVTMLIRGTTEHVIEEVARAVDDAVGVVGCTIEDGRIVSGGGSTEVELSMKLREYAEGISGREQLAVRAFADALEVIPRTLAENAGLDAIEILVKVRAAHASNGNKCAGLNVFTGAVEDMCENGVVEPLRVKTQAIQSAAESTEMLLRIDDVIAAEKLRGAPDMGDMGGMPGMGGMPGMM
# Outline: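 ADP formation read by HTRF Transcreener, 665/590 nm emission after 320 nm excitation. Enzyme: archaeal chaperonin at 50 nM final; substrate ATP 30 uM final; 10 min, 37C, after 5 min compound preincubation at RT.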
# [16] = target: D(1A) dopamine receptor (Homo sapiens) (UniProt P21728); assay: HTS Assay for Allosteric Agonists of the Human D1 Dopamine Receptor: Primary Screen for Potentiators (AID 488982)
# Outline: as §1
# [17] = Validation screen for small molecules that induce DNA re-replication in SW480 colon adenocarcinoma cells (AID 504364)
# Outline: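 250 cells/well; compound pinned in; 48 hr, 37 C, 5% CO2; Hoechst added, 40 min; nuclear fluorescence imaged, 405 ex / 500-530 em; re-replication scored as increase in high-intensity nuclei.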
# [18] = target: Thyrotropin receptor (Homo sapiens) (UniProt P16473); assay: qHTS Assay for Antagonists of the Thyroid Stimulating Hormone Receptor (AID 488980); note: series mostly up to about 58 µM
# Thyrotropin receptor (Homo sapiens), sequence (P16473 whole entry, looked up): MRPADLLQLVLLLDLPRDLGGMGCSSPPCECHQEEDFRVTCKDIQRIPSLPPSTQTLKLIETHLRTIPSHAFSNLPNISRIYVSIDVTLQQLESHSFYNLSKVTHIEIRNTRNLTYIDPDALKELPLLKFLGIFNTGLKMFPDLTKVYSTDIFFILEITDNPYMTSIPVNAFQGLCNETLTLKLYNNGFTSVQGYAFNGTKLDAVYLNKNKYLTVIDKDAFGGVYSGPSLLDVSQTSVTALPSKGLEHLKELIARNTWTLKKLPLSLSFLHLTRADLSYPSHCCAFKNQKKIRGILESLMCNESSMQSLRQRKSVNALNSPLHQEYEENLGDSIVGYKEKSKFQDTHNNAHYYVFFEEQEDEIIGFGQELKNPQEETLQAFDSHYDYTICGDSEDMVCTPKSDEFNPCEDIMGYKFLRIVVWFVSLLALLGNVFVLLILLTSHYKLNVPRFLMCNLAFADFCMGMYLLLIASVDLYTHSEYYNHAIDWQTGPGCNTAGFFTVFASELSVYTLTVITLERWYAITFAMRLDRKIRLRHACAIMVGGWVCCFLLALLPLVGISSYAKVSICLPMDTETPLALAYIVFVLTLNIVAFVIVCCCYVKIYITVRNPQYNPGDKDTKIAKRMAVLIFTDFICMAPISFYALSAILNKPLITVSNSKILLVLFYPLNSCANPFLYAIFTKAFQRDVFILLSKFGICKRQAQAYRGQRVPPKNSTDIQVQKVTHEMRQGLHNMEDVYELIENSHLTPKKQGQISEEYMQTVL
# Outline: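 TSHR-HEK293 cells; 70 uM RO 20-1724 PDE inhibitor; compound + EC80 TSH (4 nM final); anti-cAMP cryptate antibody/cAMP-d2 in lysis buffer, 30 min RT; HTRF 665/620 nm read.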
SMILES,Potency [1],outcome [2],Potency [3],Potency [4],Potency [5],Potency [6],activation [7],Potency [8],viability change [8] [%],outcome [9],outcome [10],Potency [11],Potency [12],Potency [13],outcome [14],outcome [15],Potency [16],Potency [17],outcome [18]
CCCN(CCC)CCc1c[nH]c2ccc(C(N)=O)cc12,inactive,inactive,inactive,inactive,inactive,inactive,0% (inactive),inactive,1.24,inactive,inactive,inactive,inactive,inactive,inactive,,,,
C[C@H](N)Cc1cccc(C(F)(F)F)c1,,,inactive,inactive,inactive,inactive,,inactive,-8.9,inactive,,inactive,inactive,inactive,,inactive,inactive,,
C=CCN1C[C@@H](C)N([C@H](c2ccc(C(=O)N(CC)CC)cc2)c2cccc(OC)c2)C[C@@H]1C,,inactive,inactive,inactive,inactive,inactive,2.06% (inactive),inactive,4.14,inactive,inactive,,inactive,inactive,inactive,inactive,,inactive,
O=[N+]([O-])c1ccc2nc(N3CCNCC3)ccc2c1,,inactive,inactive,,,inactive,1.44% (inactive),,,inactive,inactive,inactive,inactive,inactive,,inactive,inactive,inactive,
CCCN1CC[C@@H]2c3cc(O)ccc3CC[C@@H]21,,inactive,inactive,,inactive,inactive,-5.31% (inactive),inactive,9.01,inactive,inactive,inactive,inactive,inactive,,inactive,inactive,inactive,inactive
C[N+](C)(C)CC#CCN1CCCC1=O,,inactive,,inactive,inactive,inactive,57.8% (active),inactive,2.69,inactive,inactive,inactive,inactive,inactive,inactive,inactive,inactive,,inactive
NCC(O)c1cc(O)c(O)cc1F (stereo unspecified),,inactive,,2.51 µM (active),inactive,inactive,1.38% (inactive),inactive,-0.467,inactive,inactive,inactive,21.3 µM (active),inactive,,inactive,inactive,inactive,inactive
Oc1ccc2c3c1O[C@H]1c4[nH]c5ccccc5c4C[C@@]4(O)C(C2)N(CC2CC2)CCC314 (stereo partly specified),inactive,,inactive,inactive,inactive,inactive,1.69% (inactive),inactive,-8.87,inactive,inactive,inactive,inactive,inactive,inactive,,inactive,inactive,inactive
CCN(CCCl)Cc1ccccc1Br,inactive,inactive,inactive,,inactive,inactive,-8% (inactive),,,inactive,inactive,inactive,inactive,inactive,inactive,,inactive,inactive,
CC(C)[C@@]1(NC(=O)[C@@H]2C[C@@H]3c4cccc5[nH]cc(c45)C[C@H]3N(C)C2)O[C@@]2(O)[C@@H]3CCCN3C(=O)[C@H](Cc3ccccc3)N2C1=O,,,inactive,5.62 µM (active),inactive,,,inactive,10.7,inactive,,inactive,inactive,inactive,inactive,inactive,inactive,,
COc1ccc2c(c1O)-c1cccc3c1[C@@H](C2)N(C)CC3,,,inactive,10 µM (active),inactive,,,inactive,-4.97,inactive,,inactive,inactive,inactive,inactive,inactive,inactive,,
NCCc1c[nH]c2ccc(C(N)=O)cc12,inactive,inactive,inactive,inactive,inactive,inactive,1.5% (inactive),inactive,4.69,inactive,inactive,inactive,inactive,inactive,inactive,,,inactive,
c1ccc2c(N3CCNCC3)cccc2c1,inactive,inactive,inactive,,inactive,inactive,1.75% (inactive),inactive,3.18,inactive,inactive,inactive,inactive,inactive,,,inactive,inactive,
CN1CC[C@@]2(C)c3cc(O)ccc3N(C)C12 (stereo partly specified),9.5 nM (active),inactive,inactive,inactive,inactive,inactive,-0.188% (inactive),,,inactive,inactive,,inactive,inactive,inactive,,,inactive,
